Screen size: about 5,500 compounds; about 2,000 (36%) were called active. About 18% were inconclusive and are not listed. Rule as the data show it: active = normalized growth mostly below about 0.91 (no sharp cut-off); inconclusive = no clear call, values can overlap the other calls; inactive = mostly above about 0.92. This is one part of the list.
Test: chemical genetic growth profiling, strain panel (AID 1159580);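 also: tested at 20 µM; growth read once vehicle control cultures reached saturation at 30 °C; 1 = growth at the plate median or of vehicle wells; lower values mean less growth of the strain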
Details: growth OD
[1] = S. cerevisiae deletion strains, locus YAR019C, strain CDC15, hits give low values
[2] = S. cerevisiae deletion strains, locus YBL105C, strain PKC1, hits give low values
[3] = S. cerevisiae deletion strains, locus YBR135W, strain CKS1, hits give low values
[4] = S. cerevisiae deletion strains, locus YBR136W, strain MEC1, hits give low values
[5] = S. cerevisiae deletion strains, locus YBR160W, strain CDC28, hits give low values
[6] = S. cerevisiae deletion strains, locus YDL017W, strain CDC7, hits give low values
[7] = S. cerevisiae deletion strains, locus YDL028C, strain MPS1, hits give low values
[8] = S. cerevisiae deletion strains, locus YDL101C, strain DUN1, hits give low values
[9] = S. cerevisiae deletion strains, locus YDL108W, strain KIN28, hits give low values
[10] = S. cerevisiae deletion strains, locus YDL132W, strain cdc53, hits give low values
[11] = S. cerevisiae deletion strains, locus YDL214C, strain PRR2, hits give low values
[12] = S. cerevisiae deletion strains, locus YDR052C, strain DBF4, hits give low values
[13] = S. cerevisiae deletion strains, locus YDR054C, strain cdc34, hits give low values
[14] = S. cerevisiae deletion strains, locus YDR226W, strain ADK1, hits give low values
[15] = S. cerevisiae deletion strains, locus YDR477W, strain SNF1, hits give low values
[16] = S. cerevisiae deletion strains, locus YER123W, strain YCK3, hits give low values
[17] = S. cerevisiae deletion strains, locus YER133W, strain GLC7, hits give low values
[18] = S. cerevisiae deletion strains, locus YFL009W, strain cdc4, hits give low values
[19] = S. cerevisiae deletion strains, locus YFL029C, strain CAK1, hits give low values
[20] = S. cerevisiae deletion strains, locus YFR003C, strain YPI1, hits give low values
[21] = S. cerevisiae deletion strains, locus YFR019W, strain FAB1, hits give low values
[22] = S. cerevisiae deletion strains, locus YFR028C, strain CDC14, hits give low values
[23] = S. cerevisiae deletion strains, locus YGR040W, strain KSS1, hits give low values
[24] = S. cerevisiae deletion strains, locus YGR052W, strain FMP48, hits give low values
[25] = S. cerevisiae deletion strains, locus YGR092W, strain DBF2, hits give low values
[26] = S. cerevisiae deletion strains, locus YHR030C, strain SLT2, hits give low values
[27] = S. cerevisiae deletion strains, locus YHR079C, strain IRE1, hits give low values
[28] = S. cerevisiae deletion strains, locus YHR082C, strain KSP1, hits give low values
[29] = S. cerevisiae deletion strains, locus YHR205W, strain SCH9, hits give low values
[30] = S. cerevisiae deletion strains, locus YIL147C, strain SLN1, hits give low values
[31] = S. cerevisiae deletion strains, locus YJL095W, strain BCK1, hits give low values
[32] = S. cerevisiae deletion strains, locus YJL128C, strain PBS2, hits give low values
[33] = S. cerevisiae deletion strains, locus YJL157C, strain FAR1, hits give low values
[34] = S. cerevisiae deletion strains, locus YJR016C, strain ILV3, hits give low values
[35] = S. cerevisiae deletion strains, locus YJR066W, strain TOR1 (second series), hits give low values
[36] = S. cerevisiae deletion strains, locus YJR066W, strain TOR1, hits give low values
[37] = S. cerevisiae deletion strains, locus YKL048C, strain ELM1, hits give low values
[38] = S. cerevisiae deletion strains, locus YKL067W, strain YNK1, hits give low values
[39] = S. cerevisiae deletion strains, locus YKL101W, strain HSL1, hits give low values
[40] = S. cerevisiae deletion strains, locus YKL193C, strain SDS22, hits give low values
[41] = S. cerevisiae deletion strains, locus YKL203C, strain TOR2, hits give low values
[42] = S. cerevisiae deletion strains, locus YLR113W, strain HOG1, hits give low values
[43] = S. cerevisiae deletion strains, locus YLR133W, strain CKI1, hits give low values
[44] = S. cerevisiae deletion strains, locus YLR403W, strain SFP1, hits give low values
[45] = S. cerevisiae deletion strains, locus YML070W, strain DAK1, hits give low values
[46] = S. cerevisiae deletion strains, locus YMR205C, strain PFK2 (second series), hits give low values
[47] = S. cerevisiae deletion strains, locus YMR277W, strain FCP1, hits give low values
[48] = S. cerevisiae deletion strains, locus YNL006W, strain LST8, hits give low values
[49] = S. cerevisiae deletion strains, locus YNL020C, strain ARK1, hits give low values
[50] = S. cerevisiae deletion strains, locus YNL161W, strain CBK1, hits give low values
[51] = S. cerevisiae deletion strains, locus YNL183C, strain NPR1, hits give low values
[52] = S. cerevisiae deletion strains, locus YNL207W, strain RIO2, hits give low values
[53] = S. cerevisiae deletion strains, locus YNL222W, strain SSU72, hits give low values
[54] = S. cerevisiae deletion strains, locus YNL307C, strain MCK1 (second series), hits give low values
[55] = S. cerevisiae deletion strains, locus YOL136C, strain PFK27, hits give low values
[56] = S. cerevisiae deletion strains, locus YOR061W, strain CKA2, hits give low values
[57] = S. cerevisiae deletion strains, locus YOR119C, strain RIO1, hits give low values
[58] = S. cerevisiae deletion strains, locus YOR231W, strain MKK1, hits give low values
[59] = S. cerevisiae deletion strains, locus YOR329C, strain SCD5, hits give low values
[60] = S. cerevisiae deletion strains, locus YPL031C, strain PHO85, hits give low values
[61] = S. cerevisiae deletion strains, locus YPL153C, strain RAD53, hits give low values
[62] = S. cerevisiae deletion strains, locus YPL204W, strain HRR25, hits give low values
[63] = S. cerevisiae deletion strains, locus YPL209C, strain IPL1, hits give low values
[64] = S. cerevisiae deletion strains, locus YPL256C, strain CLN2, hits give low values
[65] = S. cerevisiae deletion strains, locus YPR025C, strain CCL1, hits give low values
[66] = S. cerevisiae deletion strains, locus YPR106W, strain ISR1, hits give low values
[67] = S. cerevisiae deletion strains, locus YPR111W, strain DBF20, hits give low values
[68] = S. cerevisiae deletion strains, strain NNK1, hits give low values
[69] = S. cerevisiae deletion strains, locus YAL013W, strain DEP1, hits give low values
[70] = S. cerevisiae deletion strains, locus YBR229C, strain ROT2, hits give low values
[71] = S. cerevisiae deletion strains, locus YDR150W, strain NUM1, hits give low values
[72] = S. cerevisiae deletion strains, locus YEL061C, strain CIN8, hits give low values
[73] = S. cerevisiae deletion strains, locus YGR078C, strain PAC10, hits give low values
[74] = S. cerevisiae deletion strains, locus YHR087W, strain rtc3, hits give low values
[75] = S. cerevisiae deletion strains, locus YJL187C, strain SWE1, hits give low values
[76] = S. cerevisiae deletion strains, locus YJR043C, strain POL32, hits give low values
[77] = S. cerevisiae deletion strains, locus YJR075W, strain HOC1, hits give low values
[78] = S. cerevisiae deletion strains, locus YLR039C, strain RIC1, hits give low values
[79] = S. cerevisiae deletion strains, locus YLR058C, strain SHM2 (second series), hits give low values
[80] = S. cerevisiae deletion strains, locus YLR085C, strain ARP6, hits give low values
[81] = S. cerevisiae deletion strains, locus YLR262C, strain YPT6, hits give low values
[82] = S. cerevisiae deletion strains, locus YML094W, strain GIM5, hits give low values
[83] = S. cerevisiae deletion strains, locus YMR219W, strain ESC1, hits give low values
[84] = S. cerevisiae deletion strains, locus YMR263W, strain SAP30, hits give low values
[85] = S. cerevisiae deletion strains, locus YNL153C, strain GIM3, hits give low values
[86] = S. cerevisiae deletion strains, locus YNL298W, strain CLA4 (second series), hits give low values
[87] = S. cerevisiae deletion strains, locus YNL322C, strain KRE1, hits give low values
[88] = S. cerevisiae deletion strains, locus YNR030W, strain Alg12, hits give low values
[89] = S. cerevisiae deletion strains, locus YPL055C, strain LGE1, hits give low values
[90] = S. cerevisiae deletion strains, locus YPL241C, strain CIN2, hits give low values
[91] = S. cerevisiae deletion strains, locus YPR135W, strain CTF4, hits give low values

Measured: normalized growth

Cc1cccc(Cl)c1/C=N\NC(N)=S
inactive: [2] 0.911 | [3] 0.904 | [11] 0.867 | [15] 0.765 | [16] 0.873 | [17] 0.805 | [21] 0.957 | [23] 0.8 | [24] 0.818 | [25] 0.79 | [27] 0.94 | [28] 0.893 | [29] 1.02 | [31] 0.934 | [32] 0.973 | [33] 0.855 | [35] 0.837 | [36] 0.755 | [37] 0.88 | [38] 0.886 | [39] 0.919 | [42] 1.04 | [43] 0.886 | [44] 0.756 | [45] 0.932 | [46] 0.886 | [48] 0.953 | [49] 0.904 | [50] 0.924 | [51] 0.77 | [53] 0.931 | [54] 0.797 | [55] 0.948 | [56] 0.864 | [58] 0.949 | [59] 0.927 | [60] 0.824 | [61] 0.868 | [62] 0.877 | [63] 0.912 | [64] 1.03 | [65] 0.914 | [66] 0.927 | [67] 0.919 | [68] 0.932
active: [1] 0.868 | [4] 0.862 | [5] 0.892 | [6] 0.896 | [7] 0.88 | [8] 0.89 | [9] 0.869 | [10] 0.877 | [12] 0.858 | [13] 0.865 | [14] 0.826 | [18] 0.881 | [19] 0.865 | [20] 0.899 | [22] 0.828 | [26] 0.644 | [30] 0.87 | [34] 0.885 | [40] 0.872 | [41] 0.671 | [47] 0.87 | [52] 0.845 | [57] 0.625

S=C(N/N=C\c1ccc(Cl)cc1)N/N=C\c1ccc(Cl)cc1
active: [16] 0.477 | [25] 0.284 | [26] 0.64 | [33] 0.582 | [35] 0.448 | [38] 0.645 | [39] 0.714 | [42] 0.66 | [43] 0.693 | [45] 0.663 | [49] 0.576 | [54] 0.469 | [56] 0.618 | [61] 0.654 | [64] 0.686
inactive: [1] 0.957 | [2] 0.962 | [3] 0.962 | [4] 0.973 | [5] 0.969 | [6] 0.961 | [7] 0.959 | [8] 0.992 | [9] 0.967 | [10] 0.957 | [11] 0.77 | [12] 0.967 | [13] 0.944 | [14] 0.972 | [15] 0.81 | [17] 0.748 | [18] 0.952 | [19] 0.955 | [20] 0.965 | [21] 0.832 | [22] 0.963 | [23] 0.849 | [24] 0.779 | [27] 0.588 | [28] 0.817 | [29] 0.793 | [30] 0.966 | [31] 0.653 | [32] 0.991 | [34] 0.955 | [36] 0.596 | [37] 0.833 | [40] 0.961 | [41] 0.783 | [44] 0.738 | S. cerevisiae deletion strains, locus YMR001C, strain CDC5, hits give low values 0.965 | [46] 0.746 | [47] 0.953 | [48] 0.96 | [50] 0.963 | [51] 0.81 | [52] 0.955 | [53] 0.961 | S. cerevisiae deletion strains, locus YOL078W, strain AVO1, hits give low values 0.96 | [55] 0.75 | [57] 0.866 | [58] 0.697 | [59] 0.957 | [60] 0.688 | [62] 0.682 | [63] 0.967 | [65] 0.966 | [66] 0.972 | [67] 0.975 | [68] 0.984 | S. cerevisiae deletion strains, strain TSCII, hits give low values 0.955

NC(=S)N/N=C\c1cc(F)cc(F)c1
active: [80] 0.34 | S. cerevisiae deletion strains, locus YMR307W, strain GAS1, hits give low values 0.574 | [86] 0.761
inactive: [69] 0.97 | [70] 1.01 | [8] 1.04 | [71] 0.96 | [72] 0.94 | [73] 0.998 | S. cerevisiae deletion strains, locus YGR229C, strain SMI1, hits give low values 0.944 | [26] 0.778 | [74] 1.08 | [75] 0.971 | [76] 0.98 | [77] 1.02 | [78] 1.05 | [79] 0.994 | [81] 1.04 | [82] 0.923 | [83] 0.999 | [84] 0.92 | [85] 0.976 | [87] 1.05 | [88] 0.922 | [89] 0.963 | [90] 0.933 | [91] 0.78 | S. cerevisiae strains, strain wild type, hits give low values 0.923

NC(=S)N/N=C\c1ccc(F)c(Cl)c1
active: [69] 0.921 | [72] 0.804 | [26] 0.605 | [80] 0.198 | [82] 0.759 | [86] 0.661 | [88] 0.811
inactive: [70] 0.995 | [8] 0.972 | S. cerevisiae deletion strains, locus YDL134C, strain PPH21, hits give low values 0.992 | [71] 1 | [73] 0.988 | [74] 1.04 | [75] 0.981 | [76] 0.996 | [77] 1.04 | [78] 0.966 | [79] 0.996 | [81] 1.06 | [83] 0.999 | [84] 0.919 | S. cerevisiae deletion strains, locus YNL128W, strain TEP1, hits give low values 0.944 | [85] 0.961 | [87] 1.04 | [89] 0.849 | [90] 0.889 | [91] 0.655

From PubChem BioAssay AID1159580 (chemical genetic matrix, 2015)
